Source: PubChem BioAssay (Broad Institute)
aSyn UTR act = Activators via SNCA 5'UTR binding, MLPCN | alpha-synuclein 5'UTR reporter, activators screen | activity score, % (tested at 7.5 µM), hits read low | 7.1% of 300,000 active | AID 1814, 2009; in the data active means activity score below about -60%
Hits are given with their value; . = inactive. Not all results are given here.

SMILES	aSyn UTR act
Cc1cc(-c2nc3cccnc3s2)ccc1NS(=O)(=O)c1cccs1	-167
COc1cccc2oc3ccc(C#CC4(N)CCCCC4)cc3c(=O)c12	-62
O=C(CC(=O)c1ccccc1)Nc1ccccn1	-130.1
CCCc1ccc(OCc2ccc(C(=O)NN)o2)c(OC)c1	-84
CCOc1ccc2nc(N3CCCC(C(=O)NC4CCCC4)C3)sc2c1 (stereo not drawn)	-70
COc1ccc(OCC(=O)Nc2cccc(-c3nc4ccccc4o3)c2)cc1	-150.7
COc1cc(C(=O)c2cocc2C(=O)c2ccc3c(c2)OCO3)cc(OC)c1OC	.
O=C(NCc1cccs1)c1ccc2c(c1)OCCO2	-70
Cn1nccc1C(=O)Nc1ccc(Cl)cc1	-63
COc1ccccc1NC(=O)CSc1nnc(-c2ccccc2)o1	-90
CCOc1ccc(NC(=O)Nc2cccc(C(=O)O)c2)cc1	.
C=CCn1c(=N)n(CC(=O)c2cccc([N+](=O)[O-])c2)c2ccccc21	-77.0
COc1cc(/C=N/NC(=O)c2cccs2)ccc1OCc1ccccc1	-105.4
O=C(Nc1ccnc(-c2cccnc2)n1)c1ccc(Cl)cc1	-116.7
COCCNC(=O)C(c1ccncc1)N(Cc1ccccc1)C(=O)Cn1nnc2ccccc21 (stereo not drawn)	-82
COc1ccc(-c2nn(-c3ccccc3)cc2/C=N/NC(=O)c2ccc(Br)o2)cc1	-97.5
COc1ccc(/C=C2\SC(=S)N(CCCC(=O)N3CCCCC3CCO)C2=O)cc1 (stereo not drawn)	.
CCOC(=O)C1(CCc2ccccc2)CCN(C(=O)CCn2cncn2)CC1	-99
Cc1csc(NC(=O)c2nn(C)c(C)c2[N+](=O)[O-])n1	-123
CC(=O)Nc1ccc(-c2nc3c(C)cccc3[nH]2)cc1	-140.8
CN(c1cccc(NC(=O)COc2ccccc2)c1)S(C)(=O)=O	-113
COc1cccc2c(=O)c(C(=O)NCc3cccs3)c[nH]c12	-139
O=[N+]([O-])c1cc([N+](=O)[O-])c(Oc2cccc(Cl)c2Cl)cc1NN1CCCCC1	.
O=C(N/N=C/C(Br)=C\c1ccccc1)c1cccs1	-318.5
Cc1cccc(/C(N)=N/OC(=O)c2ccc(F)cc2)c1	-141.5
SMILES	aSyn UTR act
Oc1cccc2c(NC(=S)Nc3ccc(OC(F)F)cc3)cccc12	-138
C=CCSc1nc2c(cnn2-c2ccccc2)c(=O)n1N	.
Cc1ccccc1Nc1cc(C)c2c(O)cccc2n1	-105
Cc1cc(C)cc(NS(=O)(=O)c2ccc3c(c2)c(=O)n(C)c(=O)n3C)c1	.
C/C(=N\NC(=O)c1nn(C)c(C)c1Br)c1cccc(NC(=O)c2ccoc2C)c1	-71.3
Cc1cc2cc(CCNC(=O)c3cccs3)c(=O)[nH]c2cc1C	-149
Cc1ccc(NC(=O)C(=S)NCc2ccco2)cc1	-135
CCOc1ccccc1-n1c(CN2CCN(C(=O)c3ccco3)CC2)nc2ccccc2c1=O	.
CCOc1ccc(NC(=O)NCc2cccn2C)cc1	-86.8
CCOC(=O)c1cccc(N/C=C/C(=O)c2ccc(OC)c(OC)c2)c1	-130.3
O=C(c1cccs1)c1no[n+]([O-])c1C(=O)c1cccs1	.
O=C(N/N=C/C(Cl)=C/c1ccccc1)c1cnccn1	-102
CC(=O)N(C(C)=O)n1c(C)nc2sc3c(c2c1=O)CCCC3	.
CC(=O)c1c(C)nc(-c2ccc(Cl)cc2)nc1N	-239.2
O=C(NC1=NCCS1)c1cccc(Br)c1	-75
CC(=O)c1sc(NC(=O)c2ccc(C(C)(C)C)cc2)nc1C	-107
Cc1c(OCC(F)(F)F)ccnc1CSc1nc2ccccc2[nH]1	-142
CCN(CC)c1ccc(/C=N/NC(=O)Nc2nonc2N)cc1	-77.7
CCC(C)NC(=S)Nc1ccc2nc(N3CCN(CC)CC3)cc(C)c2c1 (stereo not drawn)	-95
COC(=O)c1ccccc1N/C=C/C(=O)c1ccc(Br)cc1	-132.4
COc1cc(Cl)ccc1OCc1cc(C(=O)NC(C)Cc2cnccn2)no1 (stereo not drawn)	-145
Cc1cc(C)cc(NC(=O)Nc2ccc(-n3ccc(C(F)(F)F)n3)cc2)c1	-77
CCOc1ccc(-c2nnc(-c3ccc(OC)cc3)o2)cc1	-76
Cc1ccc(Nc2cc(C)c3c(O)cccc3n2)cc1C	-118
COc1ccc(C(=O)Nc2cccc3ccccc23)cc1	-138
SMILES	aSyn UTR act
CCC(C)Nc1nc(-c2ccc3c(c2)NC(=O)CO3)cs1 (stereo not drawn)	-112.4
CCc1ccc2c(c1)[C@]1(C(=O)N2)[C@@H]2C(=O)N(Cc3ccccc3)C(=O)[C@@H]2[C@@H]2CCCN21	-77.8
CN(C)/C=N/c1ncc(C(=O)c2ccccc2)s1	-160.3
COc1ccc2c(c1)CC/C(=C\C=C\c1ccccc1OC)C2=O	-134
Fc1cccc(NCc2cn3ccccc3n2)c1	-97
Cc1cccc(NC(=O)c2ccc(OC3CSC3)cc2)c1	-177.2
COC(=O)c1ccc(/C=C2\Oc3ccccc3NC2=O)cc1	-110
Cc1cc(/C=C2\SC(N)=NC2=O)c(C)n1-c1ccc(F)cc1	-62
O=[N+]([O-])c1ccc(O)c(/C=N/Nc2ccccn2)c1	.
CCCCOc1ccc(-c2ncc(C(=O)O)c(C)n2)cc1	-123
O=C(NCCc1ccccn1)c1ccc2nc(Cc3ccccc3F)oc2c1	-111
COc1ccc(C(=O)c2cc([N+](=O)[O-])ccc2N2CCOCC2)cc1	.
CC(C)(C)C(=O)NC(=S)NNC(=O)c1sc2ccccc2c1Cl	.
CCOC(=O)/C=C/c1cnn(-c2ccccc2)c1	-113
Cc1nc2ccc(NC(=S)NC3CCCCC3)cc2nc1C	-173
COc1ccccc1OCCCCOc1ccccc1F	-71
COc1ccc(CNc2nc3ccccc3s2)cc1OC	-141
COCCCNC(=O)c1cc2c(-c3ccc(Cl)cc3)nn(C)c2s1	-72
CC(C)Oc1cccc(C(=O)NC2=NCCS2)c1	-96
Cc1ccc2nc(/C(C#N)=C/c3cn[nH]c3-c3ccc(F)cc3)[nH]c2c1	-175
COc1ccc(-c2ccc3sc4ccccc4c(=O)c3c2)cn1	-81
O=C(O)Cc1sc(Nc2ccc(F)cc2)nc1-c1cccs1	-132.4
Cn1c(NCc2ccccc2Cl)nc2ccccc21	-164
O=C(Cc1sc(Nc2ccccc2)nc1-c1ccccc1)NCc1ccccc1	-122.6
CCC(=O)N(c1ccc(C(=O)O)cc1)c1nc(-c2ccc(OC)cc2)c(C)s1	-185
SMILES	aSyn UTR act
COc1cccc(NC(=O)c2ccc(C(=O)c3ccccc3)o2)c1	-147.3
O=C(Nc1cccc2cccnc12)c1ccc(Cl)cc1	-75.5
CC(=O)c1sc(NC(=O)c2ccccc2C)nc1C	-88
Cc1ccc(O)c(N=Cc2sc3ccccc3c2Cl)c1	-90.5
O=C(NC1=NCCS1)c1ccc(C(F)(F)F)cc1	-123
CCOc1ccc(-c2nnc(NC3=NCCCCC3)o2)cc1	-117
COc1ccc2[nH]c(N=Nc3ccccc3C)c(O)c2c1	-207
O=C(Cc1cccs1)Nc1nnc(-c2ccccc2)s1	-211
CC(C)Oc1ccc(C2c3c(oc4ccccc4c3=O)C(=O)N2CCCN2CCOCC2)cc1 (stereo not drawn)	-76
COc1ccc(-c2cnn3c4c(c(C)nc23)CCN4C(C)C)cc1OC	-69.9
Cc1ccc(Nc2nnc(-c3ccc4c(c3)OCO4)o2)c(C)c1	-93
C=C[C@@]1(C)CC(=O)[C@]2(O)[C@@]3(C)[C@@H](O)CCC(C)(C)[C@@H]3[C@H](O)[C@H](OC(C)=O)[C@@]2(C)O1	.
O=C(O)c1ccccc1NN=C1CCCCC1	-192
Cc1cc(C)c2nc(N3CCCC(C(=O)NC4CCCC4)C3)sc2c1 (stereo not drawn)	-90.3
FC(F)(F)c1ccc(-c2nnc(-c3cccnc3)o2)cc1	-88.0
COc1cc(C2NC(=S)NC(C)=C2C(=O)Nc2ccc(C)cc2)ccc1O (stereo not drawn)	-171
Cc1ccccc1-c1nc(-c2ccccn2)no1	.
CS(=O)(=O)c1ccc2nc(NC(=O)Nc3cccc(Cl)c3)sc2c1	-84.9
Cc1ccsc1/C=N/Nc1nc2ccccc2s1	-148
COc1cccc(CNc2ncc(Br)cc2Br)c1O	-125
O=C(CSC(=S)N1CCSCC1)c1ccc(Cl)cc1	-152
c1ccc(-c2cccc(-c3ccccn3)n2)nc1	.
